In PubChem BioAssay (NCI):
The panel holds about 79,000 compounds, 15% with a hit somewhere; the sample as a whole holds those more often. Values without a mark were called inactive. The source made the active and inactive calls. Rule as the data show it: active = growth inhibition above about 70%; inactive = the rest. *1 amine or outer side, *2 acyl side, *3 side chain or, on linkers, in order; H or OH if unused. Where a SMILES comes first, the peptide text is derived from it. Bridges are numbered along the chain shown (N, C = ends). Roman numbers before positions name the chains, in order. [ ]: non-standard residue; d: D form. Actinocin(1to9) = Cc1c2oc3c(C)ccc(C(=O)[*:2])c3nc-2c(C(=O)[*:1])c(N)c1=O; NMeY = CN[CH](Cc1ccc(O)cc1)C(=O)O; Sar = CNCC(=O)O

What was measured:
[1] = NCI Yeast Anticancer Drug Screen. Data for the rad50 strain (AID 155);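 also: 0% = growth of vehicle-only cultures of the same strain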; conditions: S. cerevisiae rad50 strain growth inhibition; at 50.0 µM; stronger effect = higher value
How it was run: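 Cells are treated with compound, grown, and their growth is then scored against vehicle-only cultures of the same repair-deficient yeast strain.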

[2] = NCI Yeast Anticancer Drug Screen. Data for the mec2-1 strain (AID 157); conditions: S. cerevisiae mec2-1 strain, at 50.0 µM, stronger effect = higher value
How it was run: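 Compounds were applied to mec2-1 yeast cells. Their growth was then compared with that of vehicle-treated cultures to give growth inhibition.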

[3] = NCI Yeast Anticancer Drug Screen. Data for the sgs1 mgt1 strain (AID 161);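 also: 0% = growth of cultures given vehicle only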; conditions: S. cerevisiae sgs1 mgt1 strain, at 50.0 µM, stronger effect = higher value
How it was run: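 Percent growth inhibition was derived by comparing compound-exposed mutant yeast with vehicle-exposed cultures. The strain carries alterations in DNA damage repair.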

[4] = NCI Yeast Anticancer Drug Screen. Data for the cln2 rad14 strain (AID 165);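 also: 0% = growth equal to vehicle treated cultures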; conditions: S. cerevisiae cln2 rad14 strain, at 50.0 µM, stronger effect = higher value
How it was run: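 Strain: cln2 rad14 yeast, altered in cell cycle control and DNA damage repair. Read-out: growth inhibition vs vehicle.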

[5] = NCI Yeast Anticancer Drug Screen. Data for the bub3 strain (AID 167); conditions: S. cerevisiae bub3 mutant strain, at 50.0 µM, stronger effect = higher value
How it was run: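 Part of a panel of yeast mutants defective in DNA damage repair or cell cycle regulation. Each strain is grown with compound, and inhibition is calculated relative to solvent-treated cultures.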

[6] = NCI Yeast Anticancer Drug Screen. Data for the mlh1 rad18 strain (AID 175); conditions: S. cerevisiae mlh1 rad18 strain growth inhibition; at 50.0 µM; stronger effect = higher value
How it was run: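 A repair-deficient yeast strain is exposed to test compound, and growth is scored relative to vehicle-treated controls.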

Structure (SMILES)	growth inhibition [1]	growth inhibition [2]	growth inhibition [3]	growth inhibition [4]	growth inhibition [5]	growth inhibition [6]
CSC(=S)n1nc(-c2ccccc2)c(N=Nc2ccccc2[N+](=O)[O-])c1-c1ccccc1	31.6%	12.5%	20.2%	-30.9%	18.6%	29.9%
CC1=CC(=O)CC(C(C)C)C1 (stereo unspecified)	15.5%	-7.5%	22.8%	-5.95%	1.95%	5.2%
CCn1c(=O)c(Cl)c2n(C)c3ccccc3n2c1=O	-6.2%	-7.7%	-2.85%	-4.4%	10.6%	-1.05%
COc1ccc(C(=O)c2ccc(OC)cc2)cc1	-15.1%	-27.1%	-3.1%	-17.6%	1.6%	-15.1%
O=C(O)CCC(=O)Nc1ccc(C(=O)O)c(O)c1	8.4%	-27.8%	-11.1%	-4.45%	20.9%	-17.9%
O=c1sc2ccccc2n1CCN(CCn1c(=O)sc2ccccc21)c1ccccc1	39.7%	-7.75%	13.6%	-45.5%	1.65%	14.2%
C=CCc1ccc(OC(=O)Nc2ccc(S(=O)(=O)CC)cc2)c(OC)c1	1.65%	-12.8%	-26.4%	-19.9%	-14.2%	-10.3%
COC(=O)C(C#N)=C(C)C	2.3%	-23.6%	16.9%	19.9%	0.05%	7.95%
CC1OC(OC23C(=O)CC(C)(O)CC2(O)C=CC2=C3C(=O)c3ccc(C4CC(OC5CCC(OC6CC(O)C(O)C(C)O6)C(C)O5)C(O)C(C)O4)c(O)c3C2=O)CCC1O (stereo unspecified)	1.4%	-7.95%	5.75%	-0.5%	-0.25%	18.1%
O=C(/C(=C\c1ccc(Cl)cc1)c1ccccc1)c1ccccc1	-38%	-29.5%	4.9%	5.95%	-23.4%	-16.1%
COc1ccc([N+](=O)[O-])c(C(OC(C)=O)OC(C)=O)c1OC(C)=O	4%	5.6%	20.2%	9%	1.15%	-9.4%
O=CNCCc1ccc2c(c1)[nH]c1ccccc12	8.45%	16.1%	12.9%	-11.3%	-13.2%	20.6%
C/C(=N\N=Nc1ccc(N(C)C)cc1)c1ccccc1	1.6%	-3.3%	-5.25%	15.9%	29.2%	9.1%
COC(=O)C(C)n1c(C)csc1=S (stereo unspecified)	-0.15%	4.85%	-1.05%	-26.4%	16.6%	-0.55%
Cc1nc(N)sc1N=Nc1ccc(Br)cc1Br	85.2% (active)	68.8%	86.8% (active)	63.1%	46.9%	76.4% (active)
O=C(NNC(=S)Nc1ccccc1)C12CC3CC(CC(C3)C1)C2	-12%	31.4%	29.8%	14.7%	35.5%	1.3%
N#Cc1ccc(OCCSCCCCCCCCCCSCCOc2ccc(C#N)cc2)cc1	-16.8%	-20.9%	-19.8%	-6.05%	-1%	-15.8%
CCCCC[CH2][Sn]([CH2]CCCCC)([CH2]CCCCC)[NH]S(=O)(=O)c1ccc(C)cc1	99.3% (active)	99.6% (active)	99.5% (active)	99% (active)	99.2% (active)	99.3% (active)
COC(=O)/C(C#N)=C/Sc1ccccc1	61.6%	33.7%	38%	7.2%	26.6%	-7.7%
CC(=O)O[C@H]1CC[C@@]2(C)[C@@H](CC[C@@H]3[C@@H]2CC[C@]2(C)[C@@H](C(=O)CCC(F)(F)F)CC[C@@H]32)C1	16.9%	20.9%	33.6%	23.3%	0.15%	18.9%
COc1ccc(/C=C/C(=O)c2c(-c3ccccc3)nn(C)c(=O)c2N2CCCCC2)cc1	7.8%	-8.5%	-10.8%	26.5%	7.05%	1.7%
COC(=O)Nc1cccc(-c2nc3ccc(NC(=O)OC)cc3c(=O)n2-c2ccccc2)c1	-26.3%	-16.9%	-22.6%	8.55%	-15.8%	5%
CCOC(=O)C(CCc1ccc([N+](=O)[O-])cc1)(CCc1ccc([N+](=O)[O-])cc1)C(=O)OCC	-8.7%	-16.1%	-7.3%	-29.1%	-0.3%	6.15%

Structure (SMILES)	growth inhibition [1]	growth inhibition [2]	growth inhibition [3]	growth inhibition [4]	growth inhibition [5]	growth inhibition [6]
CCCOc1ccccc1C(=O)N1CCOCC1	25%	-0.25%	7.8%	16.1%	8.8%	15.8%
CC(=O)OC12C=CC(=O)N1c1ccccc1C(=O)O2 (stereo unspecified)	18.4%	8.8%	25%	29.2%	13.8%	42.4%
CC(C)(C)C1CCC2c3c([nH]c4ccccc34)C3C(=O)N(c4cc(Cl)ccc4Cl)C(=O)C3C2C1 (stereo unspecified)	18%	0.75%	-4.05%	5.4%	6.3%	0.9%
CCCOc1cc2c(cc1C(C)(C)c1ccccc1)OCO2	-16.9%	-18.6%	-12.7%	-27.9%	-3.5%	-15.4%
Cc1[nH]c2ccccc2c1C1=CC(=O)c2ccccc2C1=O	8.55%	18%	21.6%	2.6%	-1%	13.8%
CC(C)(O)C(Br)(Br)Br	0.2%	3.7%	-22.4%	-33%	-21.9%	32.1%
CC1=C(C(c2ccccc2)c2ccccc2)C(=O)c2ccccc2C1=O	-3.35%	-6.5%	1.45%	1.5%	-31.8%	-0.7%
NCCSS(=O)(=O)CCN	-17.4%	-4.6%	18.4%	-18.4%	1.95%	3.4%
CSc1ccc(NC(=O)c2ccc([N+](=O)[O-])cc2)cc1	-1.1%	5.6%	10.3%	-13.3%	25.9%	3.05%
O=S(=O)(Nc1ccc(NS(=O)(=O)c2ccccc2)nc1)c1ccccc1	13.8%	-0.55%	32.1%	-19.9%	5.3%	-0.75%
CN1C(C)(C)CC(CN2c3ccccc3Sc3ccccc32)C1(C)C (stereo unspecified)	34.2%	6.8%	37.9%	-19.3%	27.9%	45.2%
Cn1c(=O)cc2n(C)c3ccccc3n2c1=O	33.1%	18.6%	1.2%	-5.9%	6.2%	5.8%
CC(C)(Cc1ccc(Cl)cc1)NC(N)=O	-35.5%	-73.7%	-21.4%	3.1%	-44.1%	-31.8%
CCC(C)C(=O)OCC1(c2ccc(C)cc2OC(=O)C(C)C)CO1 (stereo unspecified)	15.7%	-2.45%	19.2%	-1%	-6%	12.2%
Nc1[nH]n(-c2ccccc2)c(=O)c1/C=N/C(=S)N=Nc1c(O)[nH]c2ccccc12	1.5%	-0.3%	41%	1.5%	9.35%	24.8%
COc1ccc(CC2C(=O)OC(C)C(NC(=O)c3c4nc5c(C(=O)NC6C(=O)NC(C(C)C)C(=O)N7CCCC7C(=O)N(C)CC(=O)N(C)C(Cc7ccc(OC)cc7)C(=O)OC6C)ccc(C)c5oc-4c(C)c(=O)c3N)C(=O)NC(C(C)C)C(=O)N3CCCC3C(=O)N(C)CC(=O)N2C)cc1 (stereo unspecified) (I: TVP[Sar][NMeY](Me) / II: TVP[Sar][NMeY](Me); ester I:1-I:C, II:1-II:C; linker I:N-II:N via Actinocin(1to9); configuration not given here)	-3%	-3.65%	-26.1%	8.5%	-25.8%	-24.7%
CNC(CCc1ccccc1)C(=O)O (stereo unspecified)	1.9%	-1.25%	8.4%	-7.3%	4.4%	2.7%
O=C(Cc1csc(N=Nc2c(O)[nH]c3ccccc23)n1)Nc1ccccc1	-16.2%	-24.4%	-6.35%	-8.75%	-7.05%	10.9%
CCCCC(CC)CO (stereo unspecified)	-12.4%	-25%	-32.7%	-108%	-16.5%	-20.3%
CC(C)=CC(=O)OC1C2C(C)C(=O)OC2C(O)C(C)C2C=CC(=O)C21C (stereo unspecified)	3.15%	-3.6%	9.6%	16.9%	11.1%	8.2%
CC(/C=N\NC(=S)SCc1ccccc1)=N/N=C(N)N	52.4%	50.2%	57.2%	-3.7%	52.9%	64.6%
CCCCCNC(=O)C(C)O (stereo unspecified)	5.6%	-8.3%	-9.7%	-30.5%	-2.2%	14.6%
CN(C)C(=O)NNC(=O)N(C)C	1.75%	20.5%	12.8%	-22.5%	6.85%	-0.7%
